Shiga toxin inh = A qHTS for Small Molecule Inhibitors of Shiga Toxin | Vero cells, Shiga toxin protein synthesis inhibition reporter | inhibition, % at 38.7 µM | actives 9.2% (n = 290,000) | AID 2315, 2010; in the data active = inhibition mostly above about 28%, no sharp cut-off; inactive = mostly below about 43%; note: 0% is about no effect
Vaccinia Venus = qHTS for Stage-Specific Inhibitors of Vaccinia Orthopoxvirus: Venus Reporter Primary qHTS; Vaccinia virus Venus reporter expression, fluorescence; Potency, µM (top dose mostly 36.5 µM), for the others: at the highest dose activity change, negative = inhibition, most hits filed as inhibitors; actives 0.46% (n = 330,000); calls by dose curve; tested in A549 cells; note: potency is the fitted concentration of half-maximal effect; % is set by controls: 0 for no effect and ±100 for the full control effect; nearly all actives have a fitted effect of over 30% in size
LASV entry inh = qHTS for Inhibitors of binding or entry into cells for Lassa Virus. AID 540256, 2011. Potency, µM (series often up to 37.9 µM), for the others: at the highest dose activity change, negative = inhibition, hits mostly inhibitors. actives 1.2% (n = 300,000). Lassa virus pseudotype entry inhibition, cell reporter; calls by dose curve; tested in HEK293 cells; note: potency is the fitted concentration of half-maximal effect; % is set by controls: 0 for no effect and ±100 for the full control effect; nearly all actives have a fitted effect of over 50% in size
CHX counter = Cycloheximide Counterscreen for Small Molecule Inhibitors of Shiga Toxin. actives 12% (n = 300,000). max response, %. cell reporter, cycloheximide protein synthesis inhibition counterscreen; in the data active = max response mostly above about 13%, no sharp cut-off; inactive = mostly below about 14%; note: read at 38.3 µM for the half of the compounds with a filed dose; 0% is about no effect
MARV entry inh = qHTS for inhibitors of binding or entry into cells for Marburg Virus; Marburg virus pseudotyped entry inhibition, cell reporter; Potency, µM (titrated, usually from 37.8 µM), for inactives: at the highest dose activity change, negative = inhibition, actives largely listed as inhibitors; actives 1.8% (n = 300,000); AID 540276, 2011; calls by dose curve; tested in HEK293 cells; note: potency is the fitted concentration of half-maximal effect; % is set by controls: 0 for no effect and ±100 for the full control effect
VACV mCherry inh = qHTS for Stage-Specific Inhibitors of Vaccinia Orthopoxvirus: mCherry Reporter Primary qHTS; Vaccinia virus mCherry reporter infection, fluorescence; Potency, µM (top dose mostly 36.5 µM), for the others: at the highest dose activity change, negative = inhibition, usual class: inhibitors; actives 0.63% (n = 310,000); AID 720579, 2013; calls by dose curve; tested in A549 cells; note: potency is the fitted concentration of half-maximal effect; % is set by controls: 0 for no effect and ±100 for the full control effect; nearly all actives have a fitted effect of over 35% in size
Numbers without * were called inactive; i = inactive; u = inconclusive; x = not tested or not shown; [ ] = remark or other dose. This is one part of a sample in which hits are shown more often than they occur.

SMILES	Shiga toxin inh	Vaccinia Venus	LASV entry inh	CHX counter	MARV entry inh	VACV mCherry inh
CC(C)NC(=O)CN1CCN(C(=O)CCl)CC1	-12	10µM*	3%	-3	-2%[46.1 µM]	13µM*
CC(=O)C1C(=O)c2c(cccc2[N+](=O)[O-])C1=Nc1ccc(S(N)(=O)=O)cc1 (stereo not given)	41	x	-2%	30*	-17%	x
COC(=O)C1=C(C)NC(C)=C(C(=O)OCCSc2ccccc2)C1C (stereo not given)	23*	x	x	13*	x	x
CCc1nc2nc(C)cc(Nc3cc(C)ccc3C)n2n1	x	-10%	-7%[46.1 µM]	x	-16%[46.1 µM]	i
O=C(CSc1nnc(CNC(=O)c2c(F)cccc2Cl)o1)Nc1ccccc1F	x	-3%	9%[46.1 µM]	x	14%[46.1 µM]	-5%
COC(=O)c1ccccc1NC(=O)c1cc2ccccc2o1	40	-3%	-1%[46.1 µM]	17	-11%[46.1 µM]	i
S=C(Nc1ccccc1Cl)NC1CCCCCC1	63*	x	-3%	18*	6%	x
Cc1cccc(C(=O)N2CCCC(Nc3ccc(C)c(C)c3)C2)n1 (stereo not given)	-14	x	x	9	x	x
CCS(=O)(=O)N1Cc2ccccc2CC1C(=O)Nc1cccc(C)c1 (stereo not given)	120*	-14%	x	37*	x	-26%
COc1ccccc1C1CN(Cc2cccc3c2OCO3)Cc2ccccc2O1 (stereo not given)	x	-7%	x	x	x	-14%
COc1cc(/C=N/Nc2ccc([N+](=O)[O-])cn2)cc(OC)c1O	17	-17%	u	25*	u	-25%
c1ccc(-c2ccc(-c3[nH]ncc3CN3CCC(N4CCSCC4)CC3)cc2)cc1	48*	x	7%	7.3*	-11%	x
CC1CN(C(=O)COC(=O)c2ccc(F)cc2Cl)CC(C)O1 (stereo not given)	14	-7%	8%	1	9%[46.1 µM]	-8%
CSc1nccc(-c2cc(Cl)c3c(c2)CC(CNC(=O)c2ccc(C)nc2)O3)n1 (stereo not given)	x	0%	x	x	x	i
O=C(NCc1ccccc1)c1ccc2nnsc2c1	-1	-7%	8%[46.1 µM]	7	u	-1%
O=S(=O)(CC(CN1CCCCC1)N1CCCCC1)c1ccc2ccccc2c1 (stereo not given)	-3	u	u	1	3.5µM*	u
COc1ccc(NC(=O)Nc2nccs2)cc1	85*	x	-22%	32*	-10%	x
NC(=O)c1ccc2nc(NC(=O)c3ccc(N)cc3)sc2c1	33*	-19%	u	20*	u	-4%
Cc1ccc(C(=O)Nc2ccc3nccnc3c2)cc1	48*	-8%	u	24*	u	-4%
Cc1nc(NC(=O)c2cnccn2)ccc1Br	107*	-10%	u	43*	-11%[46.1 µM]	i
CC(=O)c1ccc(NC(=O)c2ccc3snnc3c2)cc1	65*	x	x	50*	x	x
NS(=O)(=O)c1cccc(NC(=O)CSc2ccccn2)c1	51	-16%	11%	28*	16%	-24%
CN(C)c1ccc(NC(=O)c2cccc(N3C(=O)C4C5C=CC(C5)C4C3=O)c2)cc1 (stereo not given)	144	x	8%	62*	0%	x
O=C(Nc1nc2c(s1)C(=O)CCC2)c1ccccc1	48	-20%	u	43*	u	-11%[1.46 µM]
CCN(CC)CCNC(=O)c1cnn(-c2ncc3c(n2)-c2ccc(OC)cc2CC3)c1C	x	-13%	x	x	x	-22%
SMILES	Shiga toxin inh	Vaccinia Venus	LASV entry inh	CHX counter	MARV entry inh	VACV mCherry inh
Cc1ccc(-c2csc(Cc3nc(-c4ccc5c(c4)CCC(=O)N5)cs3)n2)cc1	-12	-3%	-12%	-1	-20%[46.1 µM]	-13%
CC(C)CC(COCc1ccc(F)cc1)N1CCN(C(=O)c2cccc(C(F)(F)F)c2)CCC1=O (stereo not given)	-13	-25%	21µM*	-4	u	i
O=C(NCCCc1ccccc1)c1ccccc1O	60*	-17%	25%	54*	1%	-18%
COCCCNC(=O)Nc1ccc(Br)cc1Cl	49*	-12%	42%[14.3 µM]	37*	15%	-9%
CC(C)(C)NC(=O)NC(=O)COC(=O)c1cccc(OC(F)F)c1	-8	-1%	u	-1	28%[46.1 µM]	i
O=S(=O)(c1ccc(F)cc1)N1CCN(c2nc(-c3ccccc3)nc3ccccc23)CC1	x	-11%	x	x	x	-9%
O=C1NC(N2CCOCC2)=N/C1=C/c1ccc2c(c1)OCO2	16	13%	-10%	17*	5%	i
Cn1c(=O)c2cc(NC(=O)Cc3cccc4ccccc34)ccc2n1-c1ccccc1	x	-27%	x	x	x	8%
CCNc1nc(N)c(C(=O)c2ccc(Cl)s2)s1	130*	-66%	u	44*	u	u
S=C(NCCc1ccccc1)N/N=C/c1ccc(Cl)cc1	14	0%[7.34 µM]	-17%	11	2%[46.1 µM]	-21%[7.34 µM]
Cc1ccccc1NC(=O)CC(=O)c1ccccc1	22	x	x	18*	x	x
Cc1ccc(NC(=O)CSc2nnc(C3CC3)n2CC2CCCO2)c(C)c1 (stereo not given)	49	2%	2%[46.1 µM]	-2	0%[46.1 µM]	-14%
Cc1onc(-c2ccccc2)c1C(=O)N/N=C/C(Br)=C/c1ccccc1	-4	-15%	u	-1	u	u
O=C(NCC(=O)N1CCN(S(=O)(=O)c2ccccc2)CC1)c1ccc2ccccc2c1	x	-7%	4%	x	3%	-3%
COC(=O)c1c(-c2cccc(C)c2)csc1NC(=O)C1CCCO1 (stereo not given)	15	-5%	-2%	27*	u	i
CC(=O)OCC(NC(=O)C(Cc1ccccc1)NC(=O)OC(C)(C)C)C1OC(n2cc(F)c(=O)[nH]c2=O)C(OC(C)=O)C1OC(C)=O (stereo not given)	-9	x	x	-2	x	x
CCOC(=O)N1CCN(C(=O)c2ccc3oc(CCc4ccccc4)nc3c2)CC1	x	-19%	x	x	x	-21%
N/C(=N\OC(=O)COc1ccc(Br)cc1Cl)c1cccnc1	93*	-21%	u	45*	u	-8%
CCOC(=O)c1cc(-c2ccc(F)cc2)n(CCC(=O)Nc2nc3cc(C)c(C)cc3s2)c1C	x	-20%	0%[46.1 µM]	x	x	-17%
COc1ccc(NC(=O)NC23CC4CC(CC(C4)C2)C3)cc1OC	-2	-21%	3%	9	14%	x
COc1ccc(Nc2nc(C)c(-c3ccccc3)s2)cc1	82*	-19%	-27%	59*	u	u
COc1cccc(NC(=O)C2C3C=CC4(O3)C2C(=O)N(CCCN2CCCC(C)C2)C4C(=O)NC2CCCCC2C)c1 (stereo not given)	-5	-8%	x	2	-11%[46.1 µM]	-8%
O=C(Nc1nc2c(s1)CCc1ccccc1-2)c1ccco1	81*	x	17%	50*	u	x
Cc1cc2nc(/C=C/c3nc4cc(C)c(C)cc4[nH]3)[nH]c2cc1C	2	7%	x	4	x	i
CSc1ncccc1C(=O)OCC(=O)c1ccccc1Br	4	-7%	16%	11	6%[46.1 µM]	-3%
Cc1ccc(-n2c(C)cc(C(=O)CN3CCOCC3)c2C)cc1	85*	-18%	x	46*	8%[46.1 µM]	-16%
